Measurements published in ChEMBL document CHEMBL3988442, “University of Dundee, Small-Polar-MMV Screening Library” (2021).
Values joined by “and” are separate entries in the source; they are usually repeats but may differ in a detail not shown here. Equal values may be shown once. In all, about 34,000 compounds went through this assay and about 290 (0.85%) showed an effect of 50% or more. The sample as a whole holds a higher share of strong results than the screen did.

Tested on: Plasmodium falciparum
Assay: Plasmodium falciparum sporozoite viability assay
Format: functional, organism-based
Design: scale not given: in the data most compounds retested in dose-response had high values

| Compound | Percent Effect | Percent Effect (10 mM as filed; unlikely as a test dose) |
| --- | --- | --- |
| CN1CCOC(C(=O)Nc2ccc3c(c2)nc(C(C)(C)C)n3C)C1 (stereo not drawn) | – | 104.1% and 105.2% |
| O=c1cc(N2CCOCC2)cnn1CCc1ccc(F)cc1 | – | -2.466% and -5.477% |
| CCCNCc1ccc(OCc2ccc3c(c2)OCCO3)cc1.Cl | – | -30.54% and -21.42% |
| Cn1cncc1CN1CCC(O)(Cn2nc(-c3cccs3)oc2=O)CC1.O=C(O)CC(O)(CC(=O)O)C(=O)O | -17.63% | – |
| CN(C)C(=O)CN1CCC2(CC1)CC(=O)c1ccc3ccccc3c1O2 | – | 28.41% and 58.1% and 56.14% |
| O=C(NCCc1ccccc1)N1CCC(C2OCCO2)CC1 | – | 28.36% and 65.96% |
| Cc1[nH]/c(=N\C(=O)c2csc(NC3CC3)n2)sc1C | – | 50.71% and 20.82% and 44.18% |
| COc1ccc2cc(C(=O)N3CCCC3Cn3cc(C)cn3)[nH]c2c1 (stereo not drawn) | -1.066% | – |
| Cn1ccnc1CN1CCN(Cc2noc(C3CC3)n2)CC1 | 10.42% | – |
| Cl.OC1(c2ccc(F)cc2)CCN(Cc2ccccc2N2CCCC2)CC1 | 10.2% | – |
| COCCN1CCCC1c1ccnc(-c2ccccc2)n1 (stereo not drawn) | 6.777% | – |
| O=C(N[C@@H]1CN(Cc2ccc3cc[nH]c3c2)C[C@H]1O)c1cnccn1 | -1.172% | – |
| CC(C)C(=O)N(C)CC(=O)Nc1ccc(Br)cn1 | 14% | – |
| CC(C)c1nc2c(n1C)CCN(Cc1nc(-c3ccsc3)no1)C2 | – | 73.25% and 58.56% and 70.51% |
| CCN1CCCC1CNCc1cc2ccccc2[nH]c1=O (stereo not drawn) | 24.74% | – |
| CN(C)C(=O)CN1CCCCC1c1nc(N)ncc1-c1ccc(Cl)cc1 (stereo not drawn) | -1.537% | – |
| Cc1cnn(C2CCCN(C(=O)Cc3ccc(C)s3)C2)c1 (stereo not drawn) | 7.18% | – |
| Cc1cnn(CC2CCCN2C(=O)c2ccccc2-n2cccn2)c1 (stereo not drawn) | 9.109% | – |
| CC(CNC(=O)c1cc(N2CCNC2=O)ccc1F)c1ccccc1 (stereo not drawn) | – | 35.08% and 63.14% |
| CC(Cn1cccn1)NC(=O)NCCc1cccs1 (stereo not drawn) | -5.389% | – |
| CCOc1ccc(C(=O)N2CCCC(n3ccnc3C)C2)cc1OC (stereo not drawn) | 0.3069% | – |
| Cc1ccc(C(=O)NCC(O)c2cccc(F)c2)c(=O)[nH]1 (stereo not drawn) | -4.578% | – |
| CSc1cc2c(cc1NC(=O)NCc1ccncc1)OCCO2 | – | -14.95% and -16.58% |
| O=C1CCCN1CC1CCCCN1C(=O)Nc1cccnc1 (stereo not drawn) | 7.898% | – |

| Compound | Percent Effect | Percent Effect (10 mM as filed; unlikely as a test dose) |
| --- | --- | --- |
| COCCOc1ccc(F)cc1NCc1nc2ccccc2n1C | – | 8.05% and -7.699% and 5.859% |
| Cc1cnc(N(C)Cc2cnc3ccccc3n2)nc1N(C)C | – | 42.78% and 58% |
| Cc1n[nH]c(C(=O)NCc2ccnc(OCC(F)(F)F)c2)c1Br | -2.803% | – |
| Cc1ccnc(NC(=O)c2ccc(-n3ncc(C#N)c3N)cc2)c1 | 11.53% | – |
| COCCNC(=O)Cn1ccc2cccc(OC)c21 | – | 24.03% and 24.86% |
| Cc1nn(CC(C)C)c(N(C)C)c1CNCc1ccc2c(c1)OCO2 | -0.9874% | – |
| Cc1cccc2sc(NC(=O)CN3CCCC4(CC3)CNC(=O)O4)nc12 (stereo not drawn) | – | 74.6% and 74.31% |
| CC(C)(C)CC1CCCN1Cc1nc(-c2ccco2)no1 (stereo not drawn) | – | 58.36% and 65.06% |
| CN1CC2(CCCN(Cc3nnc(-c4ccco4)o3)CC2)OC1=O (stereo not drawn) | – | -3.132% and -3.886% |
| CCOc1ccc(Cl)cc1CCNC(=O)Cn1nc(C)ccc1=O | -8.218% | – |
| Cn1cc(C(=O)N2C[C@@H]3CN(S(C)(=O)=O)CCO[C@@H]3C2)cn1 | -2.6% | – |
| Cc1nc(CN2CCC3(CC2)NC(=O)CC3c2cccnc2)cs1 (stereo not drawn) | -8.123% | – |
| CC(=O)NCC(=O)N1CCOC(c2cccc(N)n2)C1 (stereo not drawn) | 2.685% | – |
| O=C1CCCN1Cc1nnc2n1CCN(Cc1ccco1)C2 | 15.42% | – |
| Cl.Cn1ncc2c1CCCC2NCc1cccc(C(F)(F)F)c1 (stereo not drawn) | -3.477% | – |
| CCCc1nnc(NC(=O)N2CCCC(NC(C)=O)C2)s1 (stereo not drawn) | – | 54.93% and 67.74% |
| CCOc1ccc(CC(=O)N2CCCC(n3nc(C)nc3C)C2)cc1 (stereo not drawn) | -2.342% | – |
| CC(C)N(C)S(=O)(=O)c1ccc2c(c1)CCN(C(=O)c1cnccn1)C2 | -1.97% | – |
| Cc1cnc(CCNc2cccc(CC3CCCNC3)n2)s1.Cl (stereo not drawn) | -6.2% | – |
| Cc1nn(CC(C)C)c(N(C)C)c1CNCc1cccnc1N(C)C | 0% | – |
| CN(Cc1nccn1C)c1ccc(-c2nccn2C)nn1 | – | -4.7% and -1.79% |
| CN1CCN(Cc2ccc(-c3ccc(C(N)=O)cc3)nc2)CC1 | – | -29.68% and -21.28% |
| Cc1nc(CN2CC(CCCc3ccccn3)(C(=O)N(C)C)C2)co1 | -0.6757% | – |
| CC(C)(CO)NCc1ccc(OCc2ccc3c(c2)OCCO3)cc1.Cl | – | 25.27% and 55.16% |

| Compound | Percent Effect | Percent Effect (10 mM as filed; unlikely as a test dose) |
| --- | --- | --- |
| Cc1nc(N2CCN(C(=O)c3ccccc3)CC2)c2cnn(C)c2n1 | -8.371% | – |
| COCCN(C)c1ccc(NCc2ccsc2)nc1 | – | 67.62% and 57.94% |
| Cc1cc(C)n(CC2CCCN2CC(=O)NC2CCOCC2)n1 (stereo not drawn) | -10.14% | – |
| Cc1ccc(CNC2CCCc3c2cnn3Cc2ccccc2)s1.Cl (stereo not drawn) | -20.07% | – |
| CN1C(=O)[C@H]2CC[C@@H]1CN(Cc1cccc(OCc3ccccn3)c1)C2 | – | -14.17% and -8.272% |
| CCOc1ccnc(N[C@@H](Cc2ccccc2)C(N)=O)n1 | 0.8772% | – |
| c1ccc2nc(N3CCOC(Cn4cccn4)C3)cnc2c1 (stereo not drawn) | 7.131% | – |
| Cc1ccc(NC(=O)CSCc2cccnc2)nc1 | – | -29.55% and -38.68% |
| Cc1nc(CN2CCc3c(nc(C4CC4)n3C)C2)nc2ccccc12 | – | -16.27% and -10.13% |
| Cc1cc(C)c(S(=O)(=O)NCCC(=O)NCc2ccoc2)c(C)c1 | -16.91% | – |
| CCN1CCN(c2ccc(CNC(=O)Cc3c(C)noc3C)cn2)CC1 | 9.727% | – |
| O=C(NCCNc1cc(N2CCCC2)cnn1)Nc1ccccc1F | – | 88.21% and 92.16% |
| CC(=O)N1CCOC(c2ccnc(N(C)C)n2)C1 (stereo not drawn) | 3.741% | – |
| COc1cc(NC(=O)c2ccc(CN3CC[C@H](O)C3)cc2)cc(OC)c1 | – | 90.3% and 82.4% |
| CN1CCN(c2cc(CNC(=O)c3ccsc3)ccn2)CC1 | 4.114% | – |
| COc1ccc(CN2CCN(C(C)=O)CC3(CC(=O)N(C)C3)C2)cc1.O=C(O)C(F)(F)F (stereo not drawn) | 6.785% | – |
| CNc1cncc(C2CCCN2C(=O)c2ccc3c(c2)CCC3)n1 (stereo not drawn) | 5.523% | – |
| O=C(O)c1cccc(S(=O)(=O)N2CCOc3ccccc32)c1 | 8.824% | – |
| CC(NCc1ccccc1Cl)c1ccc2[nH]c(=O)[nH]c2c1 (stereo not drawn) | 4.238% | – |
| CN1C[C@@H](C(=O)N2CCOCC2)[C@@]2(CCc3ccccc3C(=O)N2)C1 | -1.963% | – |
| CC(C)(C)n1cc(NCc2cscn2)cn1 | 16.3% | – |
| O=C(O)C(F)(F)F.O=C(O)C(F)(F)F.c1cncc(C2COC3(CCN(Cc4cccs4)CC3)C2)c1 (stereo not drawn) | -1.667% | – |
| CC(C)CC(=O)N1CCC(Nc2nc(O)cc(-c3ccsc3)n2)CC1 | 14.33% | – |
| O=C(CCc1ccco1)Nc1cc(C(F)(F)F)c[nH]c1=O | -11.4% | – |

| Compound | Percent Effect | Percent Effect (10 mM as filed; unlikely as a test dose) |
| --- | --- | --- |
| CCc1nccn1C1CCCN(C(=O)CCOCC(F)(F)F)C1 (stereo not drawn) | – | 0.2657% and 18.61% and -4.801% |
| COc1cccc(-c2ncc(CN3C[C@@H]4CC[C@H](C3)N(C)C4=O)s2)c1 | – | 84.86% and 76.95% |
| CCc1nc(C2CCCN(C(=O)NCCOC)C2)no1 (stereo not drawn) | 15.54% | – |
| Cn1c(C2CC2)nc2c1CCN(Cc1nc3ccccc3s1)C2 | – | 48.9% and 53.74% |
| CC(C)(C)NCc1ccc(OCc2ccc3c(c2)OCCO3)cc1.Cl | – | -36.62% and -27.49% |
| CCn1ncc2c1CCCC2NCc1cscn1 (stereo not drawn) | – | -18.21% and -26.49% |
| COc1ccnc(N2CCN(CC(=O)N3CCOC(C)C3)CC2)n1 (stereo not drawn) | -0.9874% | – |
| OC1CCN([C@@H]2CCN(c3nc(-c4ccccc4)no3)C[C@H]2O)CC1 | – | 63.55% and 40.94% |
| COC1COC2(CCN(CC3CCOCC3)CC2)C1.O=C(O)C(F)(F)F (stereo not drawn) | 2.7% | – |
| Cc1nc(CN2CCC2(CCCc2ccccn2)C(=O)N(C)C)co1 (stereo not drawn) | 12.32% | – |
| COc1ccc(S(=O)(=O)N2CCN(C)c3ncccc3C2)cc1.O=C(O)C(F)(F)F | 6.245% | – |
| COC(=O)CSCc1nc(-c2ccc(Cl)cc2)no1 | – | -107.5% and -111.6% |
| O=C(Cn1cc(Cl)cn1)Nc1ccc2c(c1)OCCCO2 | – | -49.11% and -46.89% |
| COc1cc(CNCC(C)O)cc(Cl)c1OCc1ccc(C)cc1.Cl (stereo not drawn) | -5.385% | – |
| CC(C)c1cc(C(=O)NCCn2nc3ccccn3c2=O)n[nH]1 | -7.561% | – |
| CNC(=O)CN1CCC(c2cc(OC)cc(OC)c2)C1 (stereo not drawn) | -3.657% | – |
| CC(=O)Nc1nc(C(=O)NCc2ccc(N3CCOC(C)C3)nc2)cs1 (stereo not drawn) | 13.32% | – |
| CC(=O)NC1CCCN(C(=O)Nc2nnc(C(C)C)s2)C1 (stereo not drawn) | – | 68.35% and 80.73% |
| COCc1cnc2n1CCN(C(=O)c1ocnc1C)C2C (stereo not drawn) | 4.866% | – |
| CC[S+]([O-])CCc1nc(CC(C)C)nn1-c1ccc2c(c1)OCCO2 (stereo not drawn) | – | 61.59% and 54.31% |
| CN(C)C(=O)CCNC(=O)Nc1sc2ccccc2c1Cl | – | 44.04% and 58.57% and 53.39% |
